Reference: PubChem BioAssay (NCI)
Compounds without any hit were thinned out: in the full panel of roughly 79,000, 15% have a hit. The source made the active and inactive calls. Cut-off read from the data, not from the text of the source: active = growth inhibition above about 70%; inactive = the rest.

Key:
[1] = NCI Yeast Anticancer Drug Screen. Data for the rad50 strain (AID 155);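 note: 0% = growth of vehicle-only cultures of the same strain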; conditions: S. cerevisiae rad50 strain growth inhibition, stronger effect = higher value
In short: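 Compounds were tested on a yeast strain with an engineered DNA damage repair alteration; the reported value is growth inhibition normalised to vehicle treatment.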

[2] = NCI Yeast Anticancer Drug Screen. Data for the mec2-1 strain (AID 157); conditions: S. cerevisiae mec2-1 strain, stronger effect = higher value
In short: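 Test agents were screened against the mec2-1 yeast strain, with defined DNA repair or cell cycle alteration. Growth was scored as inhibition against vehicle-only controls.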

[3] = NCI Yeast Anticancer Drug Screen. Data for the sgs1 mgt1 strain (AID 161);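 note: 0% = growth of cultures given vehicle only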; conditions: S. cerevisiae sgs1 mgt1 strain, stronger effect = higher value
In short: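 Mutant yeast exposed to compound; growth scored against vehicle-only wells.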

[4] = NCI Yeast Anticancer Drug Screen. Data for the cln2 rad14 strain (AID 165);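 note: 0% = growth equal to vehicle treated cultures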; conditions: S. cerevisiae cln2 rad14 strain, stronger effect = higher value
In short: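 Growth of compound-exposed yeast (cln2 rad14 genotype) measured and expressed as inhibition relative to vehicle.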

[5] = NCI Yeast Anticancer Drug Screen. Data for the bub3 strain (AID 167); conditions: S. cerevisiae bub3 mutant strain, stronger effect = higher value
In short: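 Growth of a checkpoint-deficient yeast mutant is measured after compound exposure. Values represent inhibition relative to vehicle.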

[6] = NCI Yeast Anticancer Drug Screen. Data for the mlh1 rad18 strain (AID 175); conditions: S. cerevisiae mlh1 rad18 strain growth inhibition, stronger effect = higher value
In short: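 In this whole-cell yeast screen, a strain with altered DNA damage repair is challenged with compound, and its growth is measured against matched vehicle-treated controls.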

[7] = at 5.0 µM (retest, dose inferred, filed as 0.5)
[8] = at 50.0 µM (retest, dose inferred, filed as 5.0)

Measured: growth inhibition

CC(=O)N(C)c1ccc(/C=C2\C=Cc3ccccc32)cc1
inactive: [1]; [7] 9% | [1]; at 50.0 µM 41.2% | [2]; [7] 4% | [2]; at 50.0 µM 39.7% | [3]; [7] 10% | [3]; at 50.0 µM 26.3% | [4]; [7] -4% | [4]; at 50.0 µM 32.8% | [5]; [7] 7% | [6]; [7] 11% | [6]; at 50.0 µM 56.3%
active: [1]; [8] 91% | [2]; [8] 94% | [3]; [8] 93% | [4]; [8] 81% | [5]; [8] 94% | [5]; at 50.0 µM 72.2% | [6]; [8] 92%

CCCCCC(CCCCC)OC(=O)CCN(CCCCC)CCCCC
inactive: [1]; [7] 2% | [2]; [7] 6% | [2]; at 50.0 µM 46.1% | [3]; [7] 14% | [4]; [7] 5% | [5]; [7] 1% | [5]; at 50.0 µM 51.9% | [6]; [7] 3% | [6]; at 50.0 µM 68.9%
active: [1]; [8] 81% | [1]; at 50.0 µM 74% | [2]; [8] 86% | [3]; [8] 97% | [3]; at 50.0 µM 84% | [4]; [8] 75% | [4]; at 50.0 µM 72% | [5]; [8] 87% | [6]; [8] 94%

CC1=C(C(=O)Nc2cc(C)ccc2C)C(c2cccc([N+](=O)[O-])c2)C(C(=O)Nc2cc(C)ccc2C)=C(C)N1
active: [2]; [8] 72% | [5]; [8] 74%
inactive: [1]; [7] 8% | [1]; [8] 49% | [1]; at 50.0 µM -12.3% | [2]; [7] 19% | [2]; at 50.0 µM 34.5% | [3]; [7] 19% | [3]; [8] 34% | [3]; at 50.0 µM 26.7% | [4]; [7] 5% | [4]; [8] 61% | [4]; at 50.0 µM 19.2% | [5]; [7] 17% | [5]; at 50.0 µM 29.6% | [6]; [7] 17% | [6]; [8] 65% | [6]; at 50.0 µM 31.6%

O=C1CCSC(=S)N1c1ccc(Br)c(Cl)c1
active: [1]; [8] 94% | [2]; [8] 94% | [3]; [8] 99% | [3]; at 50.0 µM 72.3% | [4]; [8] 79% | [5]; [8] 98% | [6]; [8] 99%
inactive: [1]; [7] 13% | [1]; at 50.0 µM 39.8% | [2]; [7] 9% | [2]; at 50.0 µM 39.4% | [3]; [7] 52% | [4]; [7] -4% | [4]; at 50.0 µM 12.7% | [5]; [7] -4% | [5]; at 50.0 µM 13.8% | [6]; [7] 29% | [6]; at 50.0 µM 69.5%

CCOc1ccc(Nc2nc(C)c(C(=O)/C=C/c3ccc(Cl)cc3Cl)s2)cc1
active: [1]; at 50.0 µM 71.1%
inactive: [1]; [7] 25% | [1]; [8] 25% | [2]; [7] -6% | [2]; [8] -6% | [2]; at 50.0 µM 31.9% | [3]; [7] 8% | [3]; [8] 8% | [3]; at 50.0 µM 33% | [4]; [7] 6% | [4]; [8] 6% | [4]; at 50.0 µM 48.4% | [5]; [7] 6% | [5]; [8] 6% | [5]; at 50.0 µM 55.5% | [6]; [7] 20% | [6]; [8] 20% | [6]; at 50.0 µM 17.6%

CCN(CC)CCNc1cc(C)nc2c1ccc1c2ccc2c(NCCN(CC)CC)cc(C)nc21
active: [1]; [8] 96% | [2]; [8] 98% | [2]; at 50.0 µM 98% | [3]; [8] 96% | [4]; [8] 95% | [4]; at 50.0 µM 93% | [5]; [8] 90% | [5]; at 50.0 µM 96% | [6]; [8] 97% | [6]; at 50.0 µM 96.4%
inactive: [1]; [7] -3% | [1]; at 50.0 µM 62.3% | [2]; [7] 18% | [3]; [7] -3% | [3]; at 50.0 µM 54.5% | [4]; [7] -16% | [5]; [7] -2% | [6]; [7] -3%

CCCCNC(=S)N/N=C/c1cccc(C)n1
inactive: [1]; [7] -3% | [1]; at 50.0 µM 1.35% | [2]; [7] -8% | [2]; at 50.0 µM 32.5% | [3]; [7] -16% | [3]; at 50.0 µM 59.2% | [4]; [7] -11% | [4]; at 50.0 µM 17.4% | [5]; [7] -27% | [5]; at 50.0 µM 42.5% | [6]; [7] 8% | [6]; at 50.0 µM -11.1%
active: [1]; [8] 98% | [2]; [8] 98% | [3]; [8] 98% | [4]; [8] 99% | [5]; [8] 97% | [6]; [8] 99%
